Inconclusive results are not listed. Activity calls are given as the source filed them. The call rests on the fitted dose curve; in most records, active means well fitted curve in the direction sought with a large enough effect; inconclusive means small, poorly fitted or top-dose-only effect, or another doubt; inactive means no such curve, though single readings can be large or run the other way.
molecular target: Nuclear receptor subfamily 1 group I member 2 (Homo sapiens) (UniProt O75469); assay: Dual reporter qHTS for antagonist of Pregnane X Receptor (hPXR) against the NCATS DSHEA and TCM libraries: Luminescence Readout (AID 1920060); details: hPXR dual reporter cells, luciferase luminescence, antagonist mode; series mostly up to 40 µM
Sequence (O75469 whole entry, looked up): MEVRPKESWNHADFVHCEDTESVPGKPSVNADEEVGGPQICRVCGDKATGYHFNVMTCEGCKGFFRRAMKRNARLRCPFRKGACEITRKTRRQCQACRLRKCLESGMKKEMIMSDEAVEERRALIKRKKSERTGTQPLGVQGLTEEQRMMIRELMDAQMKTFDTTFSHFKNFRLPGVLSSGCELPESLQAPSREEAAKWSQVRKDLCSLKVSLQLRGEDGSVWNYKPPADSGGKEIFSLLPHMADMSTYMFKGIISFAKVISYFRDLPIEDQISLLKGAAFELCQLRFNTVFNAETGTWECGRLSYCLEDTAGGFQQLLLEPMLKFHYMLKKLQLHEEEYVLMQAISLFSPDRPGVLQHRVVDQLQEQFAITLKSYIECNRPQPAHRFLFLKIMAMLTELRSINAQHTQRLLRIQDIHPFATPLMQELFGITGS
Excerpt: Assay Development and Screening Technology Laboratory (ADST)
National Center for Advancing Translational Sciences (NCATS), Rockville, MD
National Institute of Health (NIH), Bethesda, Maryland
Dietary Supplements and Natural Products have minor oversight of their safety and efficacy. We assembled a collection of Dietary Supplements and Natural Products (DSNP) as well as Traditional Chinese Medicinal (TCM) Plant extracts, which were screened against an in vitro panel of assays, including a liver cytochrome p450 enzyme panel, CAR/PXR signaling pathways, and P-gp transporter assays, to assess their activity. This pipeline facilitated the interrogation of Natural Product-Drug Interaction (NaPDI) through prominent metabolizing pathways. In addition, we compared the activity profiles of the DSNP/TCM substances with those of an approved drug collection. Many of the approved drugs have well-annotated mechanisms of action (MOA) while the MOAs for most of the DSNP and TCM samples remain unknown. Based on the premise that compounds with similar activity profiles tend to share similar targets or MOA, we clustered the library activity profiles to identify overlap with the NCATS Pharmaceutical Collection to predict the MOAs of the DSNP/TCM substances. Overall, we highlight four significant bioactivity profiles (measured by p-values) as examples of this prediction. To assess broad cytotoxicity, we employed screening against a HepG2 cell line. In addition, transporter-mediated drug interactions are utilized in the characterization of DDIs using a P-glycoprotein (P-gp) assays. To profile potential P-gp activity, a differential cell viability was measured against two cell lines: a parental KB-3-1 human cervical adenocarcinoma cell line and the drug-resistant subline KB-8-5-11 that overexpresses P-gp.
To this end, we profiled both collections for potential CAR and/or PXR activity, employing a previously published 1536-well qHTS assay.
[1] Lee TD, et al. A High-Throughput Screen of a Library of Therapeutics Identifies Cytotoxic Substrates of P-glycoprotein. Mol Pharmacol. Nov 2019;96(5):629-640. doi:10.1124/mol.119.115964
For PXR luciferase reporter gene assays, we used hPXR-LucHepG2cells provided by Dr. Taosheng Chen (Department of Chemical Biology and Therapeutics, St. Jude Children's Research Hospital). Cells were cultured in EMEM supplemented with 10% fetal bovine serum, 100U/mL penicillin and 100ug/mL streptomycin, and 500ug/mL of geneticin.
PROTOCOL TABLE (as described by Inglese J, Shamu CE and Guy RK. 2007)
SEQUENCE No. (e.g., 1, 2, 3, etc.); PARAMETER (e.g., Cells, Incubation, Reagent, etc.); VALUE; DESCRIPTION.
1; Cells; 5 uL; hPXR-LucHepG2; white solid-bottom Greiner plate.
2; Incubation; 5h; 37C, 95% humidity, 5% CO2
3; Compounds and control; 23 nL; Kalypsis pintool (Wako USA).
4; Reagent; 1uL; rifampicin (RIF) in the antagonist mode.
6; Reagent; 1 uL; CellTiter-Fluor detection reagent.
7; Incubation; 1 hr; 37C, 5% CO2.
8; Read; Fluorescence; ViewLux plate reader.
9; Reagent; 4 uL; ONE-Glo Luciferase detection reagent.
10; Incubation; 30 min; room temperature.
11; Read; Luminescence; ViewLux plate reader.
NOTES (numbers refer to Sequence numbers above)
1. Briefly, 5uL of hPXR-LucHepG2 cells in phenol red-free DMEM containing 5% charcoal-stripped FBS, 1 mM sodium pyruvate (Invitrogen), 2 mM L-glutamine (Invitrogen), and 100 U/mL penicillin and 100ug/mL streptomycin were dispensed using a BioRAPTR FRD at 4 x 10^5cells/mL (2000cells/well) in tissue culture-treated 1536-well white assay plates (GreinerBio-One).
2. Plates were incubated for 5h at 37C, 95% humidity, and 5% CO2 to allow for cell attachment.
3. Compounds (final concentration for most substances ranged from 15.6 nM to 45.9uM), positive SPA70 (final concentration range of 2.8 nM to 92uM for the antagonist mode), and cytotoxicity control tetraoctyl ammonium bromide (final concentration of 92uM) were transferred (23 nL) via pintool (Wako Automation).
4-5. […]

Question: For COc1cc2c(cc1O)CC1c3c(cc(O)c(OC)c3-2)CCN1C (stereo unspecified), which outcome is on record?
Answer: inactive

Question: With C=C(C)[C@@H]1CCC(C)=C[C@H]1c1c(O)cc(CCCCC)cc1O as the compound, how does the outcome read?
Answer: inactive

Question: CCCCCCCCCCCCCCCCCCCC(=O)O was tested. Which outcome did it give?
Answer: inactive

Question: For C=C[C@H]1CN2CCc3c([nH]c4ccccc34)[C@H]2C[C@@H]1/C(=C\OC)C(=O)OC, which outcome is on record?
Answer: inactive

Question: How did the outcome turn out when C=CCc1ccc2c(c1)OCO2 was run?
Answer: inactive

Question: Which outcome does the source give for C=C[C@H]1CN2CC[C@@]3(C(=O)Nc4ccccc43)[C@@H]2C[C@@H]1/C(=C\OC)C(=O)OC here?
Answer: inactive

Question: COC1=C[C@@]23CCN(C)[C@H](Cc4ccc(OC)c(O)c42)C3=CC1=O was tested. Which outcome did it give?
Answer: inactive

Question: For N#CC(O[C@@H]1O[C@H](CO[C@@H]2O[C@H](CO)[C@@H](O)[C@H](O)[C@H]2O)[C@@H](O)[C@H](O)[C@H]1O)c1ccccc1 (stereo partly specified), which outcome is on record?
Answer: inactive

Question: How did the outcome turn out when COC(=O)C1=CO[C@@H](C)[C@@H]2CN3CC[C@@]4(C(=O)Nc5ccccc54)[C@@H]3CC12 (stereo partly specified) was run?
Answer: inactive

Question: COC1=CC(=O)OC(CCc2ccccc2)C1 (stereo unspecified) was tested. Which outcome did it give?
Answer: inactive

Question: O=S(=O)(O)O was tested. Which outcome did it give?
Answer: inactive

Question: Which outcome does the source give for COc1cc2c(cc1O)CC1NCCc3cc(OC)c(OC)c-2c31 (stereo unspecified) here?
Answer: inactive

Question: With COC1=CC(=O)O[C@@H](/C=C/c2ccc3c(c2)OCO3)C1 as the compound, how does the outcome read?
Answer: inactive

Question: With COc1ccc2c(c1O)-c1c(OC)c(OC)cc3c1[C@H](C2)N(C)CC3 as the compound, how does the outcome read?
Answer: inactive

Question: COc1cc2c(cc1O)C[C@H]1c3c(cc(OC)c(O)c3-2)CCN1C was tested. Which outcome did it give?
Answer: inactive

Question: With CC[C@@H]1CN2CC[C@]3(C(=O)Nc4ccccc43)[C@@H]2C[C@@H]1/C(=C\OC)C(=O)OC as the compound, how does the outcome read?
Answer: inactive

Reference: PubChem BioAssay (NCATS)
